Assay results published in the supplement of paper PMC6897291.
Where a name gives a salt, the structure may show the parent alone.

Tests used:
RIVA [1] = test: growth inhibition by drug plus 177Lu-lilotomab satetraxetan (1 - RLU/untreated control) (fraction); higher = stronger inhibition; details: 177Lu-lilotomab satetraxetan 0.5 ug/ml
Procedure, shortened: (§1)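 RIVA or U-2932 cells were left untreated or pretreated for 18 h with a radiolabelled anti-CD37 antibody conjugate (~600 MBq/mg) at 0.5 µg/ml for RIVA or 1 µg/ml for U-2932. The cells were then washed and seeded at 3,000 cells/well on plates pre-printed with the Selleck Cambridge Cancer Compound library, dosed at 10/100 nM for RIVA and 10/1,000 nM for U-2932. From day 3, RealTime-Glo luminescence was read daily after 1 h at 37°C. Growth inhibition was taken as one minus RLU over the mean of the untreated no-drug wells, of which there were 48 per plate.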

U-2932 [2] = test: growth inhibition by drug alone (1 - RLU/untreated control) (fraction); higher = stronger inhibition; details: 177Lu-lilotomab satetraxetan 0 ug/ml
Procedure, shortened: as §1

RIVA [3] = test: as above; details: 177Lu-lilotomab satetraxetan 0 ug/ml
Procedure, shortened: as §1

U-2932 [4] = test: growth inhibition by drug plus 177Lu-lilotomab satetraxetan (1 - RLU/untreated control) (fraction); higher = stronger inhibition; details: 177Lu-lilotomab satetraxetan 1 ug/ml
Procedure, shortened: as §1

| SMILES | growth inhibition by drug plus 177Lu-lilotomab satetraxetan (RIVA [1]; 100 nM, time (day): 5) | growth inhibition by drug plus 177Lu-lilotomab satetraxetan (RIVA [1]; 100 nM, time (day): 6) | growth inhibition by drug alone (U-2932 [2]; 10 nM, time (day): 3) | growth inhibition by drug alone (U-2932 [2]; 10 nM, time (day): 4) | growth inhibition by drug alone (U-2932 [2]; 10 nM, time (day): 5) | growth inhibition by drug alone (U-2932 [2]; 10 nM, time (day): 6) | growth inhibition by drug alone (U-2932 [2]; 1000 nM, time (day): 3) | growth inhibition by drug alone (U-2932 [2]; 1000 nM, time (day): 4) | growth inhibition by drug alone (U-2932 [2]; 1000 nM, time (day): 5) | growth inhibition by drug alone (U-2932 [2]; 1000 nM, time (day): 6) | growth inhibition by drug alone (RIVA [3]; 10 nM, time (day): 3) | growth inhibition by drug alone (RIVA [3]; 10 nM, time (day): 4) | growth inhibition by drug alone (RIVA [3]; 10 nM, time (day): 5) | growth inhibition by drug alone (RIVA [3]; 10 nM, time (day): 6) | growth inhibition by drug alone (RIVA [3]; 100 nM, time (day): 3) | growth inhibition by drug alone (RIVA [3]; 100 nM, time (day): 4) | growth inhibition by drug alone (RIVA [3]; 100 nM, time (day): 5) | growth inhibition by drug alone (RIVA [3]; 100 nM, time (day): 6) | growth inhibition by drug plus 177Lu-lilotomab satetraxetan (U-2932 [4]; 10 nM, time (day): 3) | growth inhibition by drug plus 177Lu-lilotomab satetraxetan (U-2932 [4]; 10 nM, time (day): 4) | growth inhibition by drug plus 177Lu-lilotomab satetraxetan (U-2932 [4]; 10 nM, time (day): 5) | growth inhibition by drug plus 177Lu-lilotomab satetraxetan (U-2932 [4]; 10 nM, time (day): 6) | growth inhibition by drug plus 177Lu-lilotomab satetraxetan (U-2932 [4]; 1000 nM, time (day): 3) | growth inhibition by drug plus 177Lu-lilotomab satetraxetan (U-2932 [4]; 1000 nM, time (day): 4) | growth inhibition by drug plus 177Lu-lilotomab satetraxetan (U-2932 [4]; 1000 nM, time (day): 5) | growth inhibition by drug plus 177Lu-lilotomab satetraxetan (U-2932 [4]; 1000 nM, time (day): 6) | growth inhibition by drug plus 177Lu-lilotomab satetraxetan (RIVA [1]; 10 nM, time (day): 3) | growth inhibition by drug plus 177Lu-lilotomab satetraxetan (RIVA [1]; 10 nM, time (day): 4) | growth inhibition by drug plus 177Lu-lilotomab satetraxetan (RIVA [1]; 10 nM, time (day): 5) | growth inhibition by drug plus 177Lu-lilotomab satetraxetan (RIVA [1]; 10 nM, time (day): 6) | growth inhibition by drug plus 177Lu-lilotomab satetraxetan (RIVA [1]; 100 nM, time (day): 3) | growth inhibition by drug plus 177Lu-lilotomab satetraxetan (RIVA [1]; 100 nM, time (day): 4) |
| --- | --- | --- | --- | --- | --- | --- | --- | --- | --- | --- | --- | --- | --- | --- | --- | --- | --- | --- | --- | --- | --- | --- | --- | --- | --- | --- | --- | --- | --- | --- | --- | --- |
| Cc1cn(-c2cc(NC(=O)c3ccc(C)c(Nc4nccc(-c5cccnc5)n4)c3)cc(C(F)(F)F)c2)cn1 [Nilotinib (AMN-107)] | 0.491 | 0.466 | – | – | – | – | – | – | – | – | – | – | – | – | – | – | – | – | – | – | – | – | – | – | – | – | – | – | – | – | – | – |
| O=C1c2c(O)ccc(O)c2C(=O)c2c(NCCNCCO)ccc(NCCNCCO)c21 [Mitoxantrone Hydrochloride] | 0.947 | 0.962 | 0.436 | 0.52 | 0.635 | 0.732 | 0.945 | 0.971 | 0.981 | 0.986 | 0.293 | 0.565 | 0.667 | 0.759 | 0.568 | 0.82 | 0.873 | 0.904 | 0.559 | 0.694 | 0.81 | 0.881 | 0.971 | 0.982 | 0.987 | 0.99 | 0.83 | 0.913 | 0.95 | 0.968 | 0.736 | 0.92 |
| N#Cc1ccc(NC(=O)Nc2ccccc2Br)c2n[nH]nc12 | 0.544 | 0.542 | 0.122 | 0.0624 | -0.115 | -0.0627 | 0.0674 | 0.0714 | -0.0804 | -0.0945 | -0.0525 | 0.00855 | -0.101 | -0.43 | -0.383 | -0.198 | -0.264 | -0.513 | 0.0243 | 0.065 | 0.134 | 0.142 | 0.0797 | 0.0995 | 0.138 | 0.218 | 0.534 | 0.601 | 0.605 | 0.619 | 0.463 | 0.528 |
| CN(Cc1cnc2nc(N)nc(N)c2n1)c1ccc(C(=O)N[C@@H](CCC(=O)O)C(=O)O)cc1 [Abitrexate (Methotrexate)] | 0.483 | 0.457 | -0.0461 | -0.0435 | -0.0522 | -0.0907 | 0.866 | 0.93 | 0.956 | 0.968 | -0.206 | -0.255 | -0.282 | -0.39 | -0.038 | -0.184 | -0.173 | -0.287 | -0.123 | -0.083 | -0.0233 | 0.0372 | 0.851 | 0.924 | 0.957 | 0.972 | 0.364 | 0.489 | 0.508 | 0.521 | 0.452 | 0.49 |
| N#CC1(c2ccc(NC(=O)c3cccnc3NCc3ccncc3)cc2)CCCC1 [Apatinib (YN968D1)] | 0.555 | 0.524 | 0.0813 | 0.0775 | 0.0186 | -0.0775 | -0.000689 | 0.0222 | -0.108 | -0.279 | -0.0437 | 0.0236 | -0.0386 | -0.253 | -0.0842 | -0.0337 | -0.084 | -0.223 | 0.0626 | 0.101 | 0.109 | 0.137 | -0.0473 | 0.0612 | 0.0296 | 0.0686 | 0.491 | 0.579 | 0.593 | 0.615 | 0.497 | 0.559 |
| O=C(Nc1cccc(Cl)c1)Nc1ncc(CCNc2ncnc3ccsc23)s1 | 0.511 | 0.596 | 0.0932 | 0.0546 | 0.111 | 0.319 | 0.16 | 0.209 | 0.218 | 0.355 | 0.0836 | 0.115 | 0.215 | 0.331 | 0.0102 | 0.0483 | 0.135 | 0.239 | 0.0766 | 0.0714 | 0.202 | 0.505 | 0.201 | 0.317 | 0.351 | 0.495 | 0.463 | 0.543 | 0.579 | 0.666 | 0.389 | 0.481 |
| N#CCNC(=O)c1ccc(-c2ccnc(Nc3ccc(N4CCOCC4)cc3)n2)cc1 | 0.447 | 0.446 | -0.0265 | -0.0512 | -0.0373 | 0.104 | -0.161 | -0.159 | -0.134 | 0.0156 | -0.164 | -0.233 | -0.267 | -0.364 | -0.378 | -0.377 | -0.416 | -0.56 | -0.0778 | -0.021 | 0.0189 | 0.13 | 0.143 | 0.174 | 0.206 | 0.384 | 0.481 | 0.53 | 0.555 | 0.562 | 0.347 | 0.434 |
| CC(=O)Nc1nc(C)c(-c2ccc(Cl)c(S(=O)(=O)NCCO)c2)s1 | 0.448 | 0.434 | 0.075 | 0.0569 | 0.00221 | -0.159 | 0.302 | 0.29 | 0.248 | 0.307 | 0.0212 | 0.026 | -0.0187 | -0.271 | -0.0771 | -0.0663 | -0.1 | -0.193 | -0.0326 | 0.00318 | 0.0521 | 0.103 | 0.423 | 0.467 | 0.424 | 0.489 | 0.348 | 0.493 | 0.527 | 0.549 | 0.317 | 0.471 |
